Growth data for 40 compounds are collected here from PubChem BioAssay (NCI).

The structures appear in SMILES notation. The panel holds about 83,000 compounds, 20% with a hit somewhere; the sample as a whole holds those more often.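 Method: cells in 96-well plates; compound added at one concentration; 48 h incubation; percent growth measured; values under 10 scored active.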 A number with no mark means an inactive call. Active and inactive are the calls of the source.

The assay concerns MCF7 breast. Kind of assay: NCI-60 one-dose screen, 48 h (100 = growth as untreated, 0 = no growth, -100 = all killed). The settings on record: 10 µM unless noted. On the procedure:
Growth inhibition of the MCF7 human tumor cell line is measured as a screen for anti-cancer activity. Cells are grown in 96 well plates and exposed to the test compound for 48 hours. Compounds are tested at a single concentration, which is 10^-5 M for most compounds. The reported endpoint is percent growth (GI% or GIPRCNT), where numbers from 0 - 100% represent growth inhibition, and numbers from -100% - 0 represent cell death. For example, a value of 40 represents 60% growth inhibition. A value of 0 means no net growth occurred over the course of the experiment. A value of -40 indicates 40% of cells at the beginning of the experiment died by the end of the experiment. A value of -100 means all cells are dead at the end of the experiment.
NCI-60 Human Tumor Cell Lines Screen was performed using the standard one-dose NCI protocol, which is described in more detail at https://dtp.cancer.gov/discovery_development/nci-60/default.htm.
Compounds with GIPRCNT values below 10 were considered active. Activity score was based on GIPRCNT using the following formula: […]
Score is 0 for GIPRCNT values of 100 or above, 50 for GIPRCNT values of 0, and 100 for GIPRCNT values of -100.
For the compound `CCNCCNc1cc(-c2ccc(C(F)(F)F)cc2)c(C#N)c2nc3cc(Cl)c(Cl)cc3n12`, the growth was -70.6% (active).

For `CN(C)S(=O)(=O)n1cnc([C@@H]2[C@@H]3C(=O)OC[C@@H]3C[C@]23N=CN(Cc2ccccc2)C3=O)c1`, the growth is 100%.

Consider `O=C1/C(=C/c2ccc([N+](=O)[O-])cc2)COc2ccc(O)c(O)c21`, for which the growth was 8.42% (active).

On to `CCNCCNc1cc(-c2ccc(F)cc2)c(C#N)c2nc3ccccc3n12`, for which the growth was 35.4%.

On to `COc1cc(NC(=O)c2cccc(-c3cc(=O)c4c(OC)c(OC)c(OC)cc4o3)c2)cc(OC)c1OC`, for which the growth was 34.3%.

With `COc1cc(C(=O)/C=C/c2c(-c3ccc(F)cc3)nc3ncccn23)cc(OC)c1OC`, the growth is 10%.

On to `CCOc1ccc2nc(-c3cccc(OCC(=O)NC(C)C)c3)nc(Nc3ccc(-c4cn[nH]c4)cc3)c2c1`, for which the growth was -16.8% (active).

As for `c1ccc(-c2oc3ccccc3c2-c2ccccc2)cc1`, the growth was 115%.

Regarding `Cl.Fc1c[c-]c(-c2ccccn2)c(F)c1.[Pt].c1ccc([PH+](c2ccccc2)c2ccccc2[PH+](c2ccccc2)c2ccccc2)cc1`, the growth was -79.3% (active).

For the compound `C=C1C(=O)O[C@H]2[C@H]1CC/C(COC(=O)/C=C/C(=O)NCc1ccc(Cn3c(=O)sn(-c4ccccc4)c3=O)cc1)=C\CC[C@@]1(C)O[C@@H]21`, the growth was 5.01% (active).

`COc1ccc(-c2cc(-c3cc(OC)ccc3OC)[nH]c(=O)c2C#N)cc1`: the growth is 59.5%.

Take `Cc1cc(N(CCCNc2ccnc3cc(Cl)ccc23)Cc2ccccn2)nc(N2CCCC2)n1`: the growth is 56.9%.

Take `Nc1ccc(S(=O)(=O)Nc2ccsc2-c2nc(-c3ccccc3)no2)cc1`: the growth was 55.9%.

Consider `Cc1ccc(Nc2ccc(Nc3ccc(C)cc3S(=O)(=O)O)c3c2C(=O)c2ccccc2C3=O)c(S(=O)(=O)O)c1`, for which the growth was 92.2%.

With `NC(N)=N/N=C/CO`, the growth is 98.3%.

On to `O=C(CCl)N1c2cccc3cccc(c23)N(C(=O)CCl)C1c1cn(-c2ccccc2)nc1-c1cccc([N+](=O)[O-])c1`, for which the growth was 51.6%.

Turning to `COc1ccc(OC)c(Nc2nc3nonc3nc2Nc2cc(OC)ccc2OC)c1`, the growth is 65.7%.

Regarding `CC(c1ccc(-n2cccn2)cc1)c1cnc(N2CCc3ccc(C(N)=O)cc3C2)s1` (stereo not given), the growth was 37%.

With `CO[C@H]1/C=C/O[C@@]2(C)Oc3c(C)c(O)c4c(c3C2=O)C(=O)C(/C=N/N(c2ccccc2)c2ccccc2)=C(NC(=O)/C(C)=C\C=C\[C@H](C)[C@H](O)[C@@H](C)[C@@H](O)[C@@H](C)[C@H](OC(C)=O)[C@@H]1C)C4=O`, the growth was 2.54% (active).

With `C=C1C(=O)O[C@H]2[C@H]1CC/C(COC(=O)/C=C\C(=O)NCc1ccc(Cn3c(=O)sn(CCCI)c3=O)cc1)=C\CC[C@@]1(C)O[C@@H]21`, the growth is -53.5% (active).

For `O=C(/C=C/C12c3ccccc3C(c3ccccc31)C1C(=O)N(c3ccccc3)C(=O)C12)c1ccc(Cl)cc1` (stereo not given), the growth is 18.4%.

For `C=C1c2c(C)nn(-c3ccc(S(N)(=O)=O)cc3)c2N(C)C23CC1C1(C)c4c(C)nn(-c5ccc(S(N)(=O)=O)cc5)c4N(C)C(C)(CC12)C3` (stereo not given), the growth is 15.9%.

`CCN(CC)CCOc1ccc(/C(=C(\C)c2ccc(F)c(OC)c2)c2ccc(Cl)cc2)cc1`: the growth is -3.59% (active).

With `CCOC(=O)c1c2c(c(C)n1C)-c1nn(Cc3ccc(OC)cc3)cc1CC2`, the growth is 99.3%.

For `CCOC(=O)Cc1csc2nc(-c3ccccc3)nn12`, the growth is 96.5%.

Consider `CC/C=C/[C@@H]1C=C[C@@H]2CCC[C@H]2[C@@H]1CC[C@H](O)[C@H](C)N`, for which the growth was -85.8% (active).

For the compound `C=C1C(=O)O[C@H]2[C@H]1CC/C(Cn1cc(CNCCc3c[nH]c4ccccc34)nn1)=C\CC[C@@]1(C)O[C@@H]21`, the growth is 90.2%.

Turning to `CC(C)c1ccc(NC(=O)Cc2ccc(Nc3ncnc4cc(-c5cnn(CCN(C)C)c5)ccc34)cc2)cc1`, the growth was -49.1% [30 µM] (active).

As for `CCN(CC)S(=O)(=O)c1ccc(O)c(NC(=O)c2[nH]c(C)c(C(C)=O)c2CCc2ccc(Cl)cc2)c1`, the growth is 43.8%.

Consider `N=C(N)c1ccc(-c2ccc(-c3ccc(Cl)cn3)s2)cc1`, for which the growth is -44.4% (active).

For `COc1cc(NC(=O)c2cccc(-c3cc(=O)c4c(O)c(OC)c(OC)cc4o3)c2)cc(OC)c1OC`, the growth was 49.4%.

`N=C(N)c1ccc(-c2ccc(-c3ccc(Cl)c(Cl)c3)o2)nc1`: the growth is -76.8% (active).

Consider `CC(C)(C)Nc1c(-c2c3ccccc3cc3ccccc23)nc2ccccn12`, for which the growth was 74.2%.

For the compound `O=[N+]([O-])c1ccc(-c2cc3c(Nc4ccc(Cl)c(C(F)(F)F)c4)ncnc3s2)cc1`, the growth is 3.55% (active).

Regarding `CCCCOC(=O)c1ccc(NC(=O)C(C)N2CCOCC2)cc1` (stereo not given), the growth was 106%.

As for `CC(=O)Nc1nccs1`, the growth is 91.2%.

Turning to `Nc1c(-c2nc3ccccc3c(=O)[nH]2)nnn1-c1ccc(Cl)cc1`, the growth is 90%.

With `CC(C)(C)N1CC(OC(N)=O)C1`, the growth is 102%.

Take `COc1ccc(C2=NC(=O)NC2c2ccc(OC)cc2)cc1` (stereo not given): the growth was 29.3%.

For `NS(=O)(=O)Oc1ccc(NC(=O)C23CC4CC(CC(C4)C2)C3)cc1Cl`, the growth was 97.3%.
